Measured values: the supplement of paper PMC3616981
± gives the standard deviation of the averaged measurements.

Compound: CC(C)c1cccc(C(C)C)c1N1C(=O)c2ccc(O)cc2C1=O
Test: reporter fold induction vs vehicle; higher = higher reporter activity
Outline: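 Multiplexed cellular biosensor reporter system with cis response-element and trans nuclear-receptor transcription factor reporter constructs (48 cis, 25 trans) and homogeneous detection, tested in ToxCast Phase II at 8 concentrations (0.091–200 µM). Reporter activity is given as fold induction relative to vehicle control. Replicates were averaged where present.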

Row | Target | reporter fold induction (0.091 µM) | reporter fold induction (0.274 µM) | reporter fold induction (0.823 µM) | reporter fold induction (2.469 µM) | reporter fold induction (7.407 µM) | reporter fold induction (22.22 µM) | reporter fold induction (66.67 µM) | reporter fold induction (200 µM)
1 | PBREM_CIS | 1.05 | 1.04 | 0.916 | 0.965 | 1.24 | 1.15 | 1.19 | 1.16
2 | PXRE_CIS | 1.22 | 1.56 | 0.755 | 0.738 | 6.98 | 6.26 | 2.42 | 0.398
3 | HNF6_CIS | 0.992 | 0.941 | 0.978 | 0.981 | 0.982 | 0.952 | 0.932 | 0.692
4 | HIF1a_CIS | 1.04 | 1.07 | 1.03 | 1.03 | 1.07 | 1.22 | 0.927 | 1.08
5 | M_06_TRANS | 0.964 | 1.01 | 0.995 | 1.01 | 1.01 | 1 | 0.996 | 0.992
6 | PPRE_CIS | 1.02 | 0.905 | 1.09 | 0.944 | 1.08 | 1.21 | 2.59 | 1.68
7 | RARb_TRANS | 0.778 | 0.835 | 0.897 | 0.861 | 1.51 | 1.95 | 1.29 | 0.429
8 | M_19_CIS | 1.01 | 1.01 | 0.978 | 1.01 | 0.961 | 0.953 | 1.05 | 0.776
9 | FoxA2_CIS | 1.02 | 0.959 | 1.04 | 0.939 | 1.05 | 0.978 | 1.28 | 1.32
10 | FXR_TRANS | 1.17 | 1.15 | 1.19 | 1.17 | 1.09 | 1.46 | 1.82 | 1.92
11 | Oct_MLP_CIS | 1.09 | 1.03 | 1.03 | 1.01 | 1.08 | 1.1 | 1.77 | 3.68
12 | Myb_CIS | 0.995 | 0.98 | 1.02 | 0.983 | 0.998 | 0.979 | 1.03 | 1.13
13 | SREBP_CIS | 1.04 | 0.954 | 1.01 | 0.996 | 1.05 | 0.976 | 1.16 | 1.49
14 | AP_2_CIS | 1.04 | 1 | 1 | 1.05 | 1.01 | 0.908 | 0.965 | 0.898
15 | NRF2_ARE_CIS | 1.19 | 1.1 | 0.995 | 0.886 | 1.15 | 1.48 | 2.47 | 0.886
16 | GRE_CIS | 0.966 | 0.951 | 1.06 | 1.05 | 0.999 | 0.996 | 1.01 | 0.888
17 | GR_TRANS | 0.906 | 1.07 | 1.06 | 1.18 | 0.95 | 1.13 | 1.24 | 1.38
18 | TA_CIS | 1.06 | 1 | 1.04 | 0.923 | 0.983 | 1.08 | 1.39 | 1.22
19 | NURR1_TRANS | 1.09 | 1.26 | 1.01 | 1.05 | 1.08 | 0.976 | 0.934 | 1.2
20 | NFI_CIS | 1.01 | 0.966 | 1.05 | 0.998 | 1.02 | 0.921 | 1.41 | 1.66
21 | RXRb_TRANS | 1.04 | 1.11 | 1.24 | 1.01 | 1.17 | 1.19 | 1.07 | 0.915
22 | ERa_TRANS | 1.72 | 2.62 | 4.32 | 5.19 | 4.48 | 4.97 | 2.96 | 1.06
23 | ERRa_TRANS | 1.21 | 0.853 | 1.02 | 1.39 | 1.37 | 0.823 | 0.836 | 0.339
24 | GAL4_TRANS | 1.03 | 0.907 | 0.951 | 0.908 | 0.842 | 0.905 | 0.61 | 0.53

Row | Target | reporter fold induction (0.091 µM) | reporter fold induction (0.274 µM) | reporter fold induction (0.823 µM) | reporter fold induction (2.469 µM) | reporter fold induction (7.407 µM) | reporter fold induction (22.22 µM) | reporter fold induction (66.67 µM) | reporter fold induction (200 µM)
25 | XTT_Cytotoxicity | 97.6 ± 5.6 | 107 ± 18 | 111 ± 0.85 | 108 ± 3.1 | 123 ± 3.8 | 111.2 ± 0.75 | 113.8 ± 0.46 | 106.5 ± 0.33
26 | NF_kB_CIS | 1.08 | 0.96 | 0.971 | 0.979 | 0.968 | 1.08 | 1.39 | 1.06
27 | Ets_CIS | 1.02 | 0.953 | 1.01 | 1.02 | 1 | 0.917 | 1.01 | 0.897
28 | FoxO_CIS | 1.07 | 1.02 | 0.985 | 0.99 | 1.03 | 0.938 | 0.872 | 1.07
29 | CRE_CIS | 1.08 | 1.03 | 1.01 | 0.951 | 1.11 | 1.17 | 2.03 | 3.21
30 | RARa_TRANS | 1.04 | 0.782 | 1.21 | 1.2 | 1.48 | 2.4 | 2.07 | 0.506
31 | Pax6_CIS | 1 | 1.01 | 1.02 | 1.1 | 0.964 | 1.1 | 1.49 | 2.44
32 | LXRa_TRANS | 0.858 | 0.611 | 1 | 0.742 | 0.814 | 0.638 | 0.979 | 0.718
33 | LXRb_TRANS | 1.17 | 1.09 | 1 | 1.16 | 0.89 | 0.837 | 1.13 | 1.11
34 | M_61_CIS | 0.997 | 0.997 | 1.01 | 0.995 | 1.02 | 1.02 | 0.98 | 1.09
35 | CMV_CIS | 0.996 | 0.94 | 1 | 0.92 | 1.02 | 1.41 | 1.73 | 1.11
36 | AR_TRANS | 1.06 | 0.894 | 1.13 | 1.02 | 1.02 | 1.29 | 1.01 | 1.14
37 | M_19_TRANS | 1.08 | 0.97 | 1.01 | 0.967 | 0.981 | 0.997 | 1.01 | 1.02
38 | M_61_TRANS | 0.964 | 1.01 | 0.995 | 1.01 | 1.01 | 1 | 0.996 | 0.992
39 | M_06_CIS | 0.997 | 0.997 | 1.01 | 0.995 | 1.02 | 1.02 | 0.98 | 1.09
40 | p53_CIS | 1.06 | 1.04 | 1.03 | 0.969 | 0.996 | 0.831 | 1.19 | 0.456
41 | RORE_CIS | 1.04 | 1.06 | 1.06 | 0.974 | 1.08 | 1.15 | 1.84 | 1.72
42 | RORg_TRANS | 1.15 | 1.17 | 1.17 | 1.35 | 1.43 | 0.891 | 0.575 | 0.332
43 | M_32_CIS | 1.02 | 0.981 | 1 | 1.02 | 0.972 | 0.978 | 1.12 | 1.02
44 | TCF_b_cat_CIS | 1.06 | 0.944 | 1.13 | 1.06 | 0.839 | 0.671 | 0.77 | 0.204
45 | MRE_CIS | 1.05 | 0.983 | 1 | 0.924 | 1.22 | 1.2 | 1.8 | 3.72
46 | E2F_CIS | 1.02 | 0.922 | 0.954 | 1.04 | 0.971 | 0.968 | 0.945 | 1.23
47 | E_Box_CIS | 1.04 | 0.955 | 1.02 | 0.967 | 1.11 | 0.945 | 1.06 | 0.895
